Among all 5,500 compounds or so, about 2,000 (36%) were called active. Another 18% or so got no clear call; they are omitted. Rule as the data show it: active = normalized growth mostly below about 0.91 (no sharp cut-off); inconclusive = no clear call, values can overlap the other calls; inactive = mostly above about 0.92. The list shows a part of the results.
Experiment: chemical genetic growth profiling, strain panel (AID 1159580);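 also: tested at 20 µM; growth read once vehicle control cultures reached saturation at 30 °C; 1 = growth at the plate median or of vehicle wells; lower values mean less growth of the strain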
Settings: S. cerevisiae deletion strains, growth OD
[1] = locus YAL013W, strain DEP1, active compounds read low
[2] = locus YDR150W, strain NUM1, active compounds read low
[3] = locus YMR263W, strain SAP30, active compounds read low
[4] = locus YMR307W, strain GAS1, active compounds read low
[5] = locus YNL153C, strain GIM3, active compounds read low

Measured: normalized growth

O=C(CSc1nnc(-c2ccco2)n1-c1ccc2c(c1)OCCO2)c1cccc(F)c1
inactive: [1] 0.983 | locus YBR229C, strain ROT2, active compounds read low 1 | locus YCL061C, strain MRC1, active compounds read low 0.997 | locus YDL101C, strain DUN1, active compounds read low 0.987 | locus YDL134C, strain PPH21, active compounds read low 1 | [2] 1.01 | locus YEL061C, strain CIN8, active compounds read low 0.984 | locus YGR078C, strain PAC10, active compounds read low 0.988 | locus YGR229C, strain SMI1, active compounds read low 1 | locus YHR030C, strain SLT2, active compounds read low 0.961 | locus YHR087W, strain rtc3, active compounds read low 1 | locus YJL187C, strain SWE1, active compounds read low 1.01 | locus YJR043C, strain POL32, active compounds read low 0.997 | locus YJR075W, strain HOC1, active compounds read low 1.01 | locus YKL190W, strain CNB1, active compounds read low 1 | locus YLR039C, strain RIC1, active compounds read low 0.916 | locus YLR058C, strain SHM2 (second series), active compounds read low 1.01 | locus YLR085C, strain ARP6, active compounds read low 0.978 | locus YLR262C, strain YPT6, active compounds read low 0.954 | locus YML094W, strain GIM5, active compounds read low 0.983 | locus YMR219W, strain ESC1, active compounds read low 0.988 | [3] 0.909 | [4] 0.77 | [5] 0.988 | locus YNL298W, strain CLA4 (second series), active compounds read low 0.977 | locus YNL322C, strain KRE1, active compounds read low 0.989 | locus YNR030W, strain Alg12, active compounds read low 0.988 | locus YPL055C, strain LGE1, active compounds read low 0.968 | locus YPL241C, strain CIN2, active compounds read low 0.994 | locus YPR135W, strain CTF4, active compounds read low 0.854

Cn1cnc2c(NC3CCCC3)ncnc21
inactive: [1] 0.992 | locus YAL040C, strain CLN3, active compounds read low 0.993 | locus YCL061C, strain MRC1 (second series), active compounds read low 1 | [2] 0.999 | locus YDR363W, strain ESC2, active compounds read low 1 | locus YER002W, strain NOP16, active compounds read low 1.01 | [3] 1 | [4] 0.989 | locus YNL128W, strain TEP1, active compounds read low 1 | [5] 1.02 | locus YNL175C, strain NOP13, active compounds read low 1.04 | locus YNL197C, strain WHI3, active compounds read low 1 | locus YNL224C, strain SQS1, active compounds read low 0.997 | locus YOR083W, strain WHI5 (second series), active compounds read low 0.984

Source: PubChem BioAssay AID1159580 (chemical genetic matrix, 2015)
